From PubChem BioAssay AID624138 (Broad Institute, 2012)
In all, about 17,000 compounds went through this assay and about 35 (0.2%) were called active.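 The calls were made as follows: active = compounds whose four printed spots each show fluorescence over background unusually high for their array block, chance value under 7%; inactive = the rest.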 The sample as a whole holds a higher share of actives than the screen did.

molecular target: Signal transducer and activator of transcription 3 (Homo sapiens) (UniProt P40763); test: STAT3 binders, primary screen, biochemical, small molecule microarray, single point, set 2 (AID 624138); details: His-STAT3 binding, anti-His fluorescence
Sequence (P40763 whole entry, looked up): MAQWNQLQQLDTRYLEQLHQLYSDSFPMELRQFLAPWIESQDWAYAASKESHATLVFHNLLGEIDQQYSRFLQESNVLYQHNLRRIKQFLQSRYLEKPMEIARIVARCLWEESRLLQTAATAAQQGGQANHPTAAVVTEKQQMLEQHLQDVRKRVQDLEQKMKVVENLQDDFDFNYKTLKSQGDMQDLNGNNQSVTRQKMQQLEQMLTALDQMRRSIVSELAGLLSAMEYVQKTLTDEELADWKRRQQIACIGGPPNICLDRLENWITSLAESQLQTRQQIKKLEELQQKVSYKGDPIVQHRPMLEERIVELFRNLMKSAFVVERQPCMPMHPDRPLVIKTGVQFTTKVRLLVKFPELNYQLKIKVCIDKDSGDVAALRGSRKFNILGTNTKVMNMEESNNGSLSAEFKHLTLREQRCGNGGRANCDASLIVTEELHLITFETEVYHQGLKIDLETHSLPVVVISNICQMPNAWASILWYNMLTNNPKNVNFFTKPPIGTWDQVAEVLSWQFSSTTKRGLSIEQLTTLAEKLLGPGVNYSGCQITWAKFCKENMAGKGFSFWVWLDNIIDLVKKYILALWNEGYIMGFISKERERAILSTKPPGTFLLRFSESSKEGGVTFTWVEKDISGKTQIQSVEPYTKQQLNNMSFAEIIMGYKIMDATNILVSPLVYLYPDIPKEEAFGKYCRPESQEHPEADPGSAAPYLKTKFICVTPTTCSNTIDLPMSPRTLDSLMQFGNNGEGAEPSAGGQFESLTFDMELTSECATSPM

Row | SMILES | outcome
1 | C[C@H]1CCC/C=C/C2C[C@H](O)C[C@H]2[C@H](O)/C=C\C(=O)O1 (stereo not given in full) | inactive
2 | COc1ccc2[nH]cc(CCNCc3ccc(Br)cc3)c2c1 | inactive
3 | c1cncc(CNCCc2c[nH]c3ccccc23)c1 | active
4 | CC(=O)c1c(O)c(C)c(O)c(Cc2c(O)c3c(c(C(=O)/C=C/c4ccccc4)c2O)OC(C)(C)C=C3)c1O | inactive
5 | Cc1ccc(OC(=O)N(C)C[C@@H]2OCc3cnnn3CCCC(=O)N([C@H](C)CO)C[C@@H]2C)cc1 | inactive
